These results are taken from the supplement of paper PMC7156485.

What all share (conditions): concentration: 10 µM; 24 h
In assay [1] the test system is HCC1569. Nature of the assay: cell number relative to DMSO (% of DMSO); higher = more cells (less growth inhibition / toxicity). In outline:
(§1)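 In 384-well plates holding 800 HCC1569 or TDF cells per well in RPMI with 10% FBS, compounds were tested at 10 µM for 24 h at 37 °C in triplicate. Fixation used 3.7% formaldehyde. Staining used a rabbit anti-H1.0 antibody with an AlexaFluor 647 secondary, plus DAPI. Each value, H1.0 nuclear intensity or cell number, is a median of replicates shown as percent of the plate control, and HCC1569 values were smoothed for positional effects.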

Assay [2] relates to TDF. Described as above. A digest of the protocol:
as §1

Assay [3] relates to TDF. Nature of the assay: H1.0 immunofluorescence intensity relative to DMSO (% of DMSO); higher = stronger H1.0 induction, active = 120 or more. In outline:
as §1

Assay [4] deals with HCC1569. Nature of the assay: H1.0 immunofluorescence intensity relative to DMSO (% of DMSO); higher = stronger H1.0 induction, active = 140 or more. In outline:
as §1

SMILES strings stand for the structures. ± gives the standard deviation of the averaged measurements.
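Throughout, for H1.0 immunofluorescence intensity relative to DMSO: TDF is a line of transformed human dermal fibroblasts of mesenchymal origin.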
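Throughout, for cell number relative to DMSO: TDF denotes transformed human dermal fibroblasts of mesenchymal origin.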

For `COc1ccc2c(c1)C13CCCCC1C(C2)NCC3.Cl` (stereo not drawn) [3-Methoxy-morphanin hydrochloride], the cell number in assay [1] worked out at 99.1; in assay [2], 107. The results for the H1.0 immunofluorescence intensity in assay [3] and in assay [4] were 97.3 (inactive) and 99.5 (inactive), respectively.

Turning to `CCOC(=O)c1ncn2c1C1CCCN1C(=O)c1cc(OC)ccc1-2` (stereo not drawn), the cell number in assay [1] stood at 103; in assay [2], 108. Further, the H1.0 immunofluorescence intensity in assay [3] was 88.2 (inactive); in assay [4], 102 (inactive).

Regarding `CC1CCC2C(C)C(=O)OC3OC4(C)CCC1C32OO4` (stereo not drawn) [Artemesinin], the cell number in assay [1] came to 102 ± 2.5; in assay [2], 97.4 ± 2.2. Further, the H1.0 immunofluorescence intensity in assay [3] was 95.9 (inactive); in assay [4], 116 (inactive).

Turning to `CN1C2CCC1CC(O)C2` (stereo not drawn) [Tropine], the cell number was found to be 102 in assay [1] and 104 in assay [2]. The H1.0 immunofluorescence intensity in assay [3] was 96.1 (inactive); in assay [4] it was 90 (inactive).

For `NC1CC1c1ccccc1` (stereo not drawn) [Tranylcypromine], the cell number in assay [1] came out at 102; in assay [2], 117. The H1.0 immunofluorescence intensity in assay [3] is 109 (inactive); in assay [4] it was 96 (inactive).

On to `CCCN(CCC)C1CCc2c(F)ccc(O)c2C1.Cl` (stereo not drawn) [R(+)-UH-301 hydrochloride], for which the cell number stood at 103 in assay [1] and 109 in assay [2]. Besides, the H1.0 immunofluorescence intensity in assay [3] is 89.2 (inactive); in assay [4], 101 (inactive).

In the case of `CC(C)(C)C1(O)CC2OC(=O)CC23C(=O)OC2OC(=O)C(O)C231` (stereo not drawn) [Bilobalide], the figures for the cell number in assay [1] and in assay [2] were 99.9 and 109, respectively. The H1.0 immunofluorescence intensity in assay [3] is 96.7 (inactive); in assay [4], 97.2 (inactive).

Turning to `O=P([O-])(O)C(Cl)(Cl)P(=O)([O-])O.[Na+].[Na+]` [Clodronic acid], the cell number in assay [1] and in assay [2] was 101 in each case. The H1.0 immunofluorescence intensity is 93.4 (inactive) in assay [3] and 96.4 (inactive) in assay [4].

Turning to `Cl.Cl.c1ccc(CCCN2CCN(CCOC(c3ccccc3)c3ccccc3)CC2)cc1`, the cell number in assay [1] amounted to 98.6; in assay [2], 91.5. The H1.0 immunofluorescence intensity is 103 (inactive) in assay [3] and 102 (inactive) in assay [4].

Take `COc1ccc2c(c1O)-c1cccc3c1C(C2)N(C)CC3.Cl` (stereo not drawn) [R(-)-Apocodeine hydrochloride]: the cell number was 103 in assay [1] and 89.9 in assay [2]. Also, the H1.0 immunofluorescence intensity was 97.6 (inactive) in assay [3] and 87.5 (inactive) in assay [4].

As to `CC1=CC2c3cccc4[nH]cc(c34)CC2N(C)C1` (stereo not drawn) [Agroclavine], the values for the cell number in assay [1] and in assay [2] were 100 and 103, respectively. Also, the H1.0 immunofluorescence intensity in assay [3] was 95.3 (inactive); in assay [4], 98.1 (inactive).

In the case of `CCCCCC1OC1CC=CCCCCCCCC(=O)O` (stereo not drawn) [Leukotoxin B (12,13-EODE)], the values for the cell number in assay [1] and in assay [2] were 105 and 106, respectively. Also, the H1.0 immunofluorescence intensity in assay [3] was 96.8 (inactive); in assay [4], 100 (inactive).

For the compound `CCN1CC2(COC)CCC(OC)C34C5CC6(O)C(OC)CC(OC(C)=O)(C5C6C(=O)c5ccc(OC)cc5)C(C(OC)C23)C14` (stereo not drawn) [Bulleyaconotine A], the cell number came to 99 in assay [1] and 103 in assay [2]. For the same compound, the H1.0 immunofluorescence intensity is 103 (inactive) in assay [3] and 88.8 (inactive) in assay [4].

For the compound `COC12CC(COC(=O)c3cncc(Br)c3)CN(C)C1Cc1cn(C)c3cccc2c13` (stereo not drawn) [Nicergoline], the cell number in assay [1] was found to be 104; in assay [2], 102. For the same compound, the H1.0 immunofluorescence intensity in assay [3] is 92.9 (inactive); in assay [4], 102 (inactive).

With `CCC(C(=O)O)C1CCC(C)C(C(C)C(O)C(C)C(=O)C(CC)C2OC3(C=CC(O)C4(CCC(C)(C5CCC(O)(CC)C(C)O5)O4)O3)C(C)CC2C)O1` (stereo not drawn) [Salinomycin], the cell number turned out to be 87.1 in assay [1] and 87.7 in assay [2]. The H1.0 immunofluorescence intensity is 111 (inactive) in assay [3] and 110 (inactive) in assay [4].

On to `CCCN1CCCC(c2cccc(O)c2)C1.Cl` (stereo not drawn) [S(-)-3PPP hydrochloride], for which the cell number in assay [1] is 99.1; in assay [2] it was 110. The results for the H1.0 immunofluorescence intensity in assay [3] and in assay [4] were 94.8 (inactive) and 104 (inactive), respectively.

In the case of `CCCCCC=CCC=CCC=CCC=CCCCC(=O)NCC(=O)O` [N-Arachidonylglycine], the values for the cell number in assay [1] and in assay [2] were 108 and 98.1, respectively. The H1.0 immunofluorescence intensity was 95.7 (inactive) in assay [3] and 95.8 (inactive) in assay [4].
